Hits are enriched below; roughly 1.6% of the tested compounds scored in any of these assays.
KCNQ2 inh = rat KCNQ2 potassium channel inhibitors, primary screen, cell-based, CHO-K1, FluxOR thallium flux, B-score; Potassium voltage-gated channel subfamily KQT member 2 (Rattus norvegicus), O88943; 20 min; stronger effect = lower value; B-score at 10 µM; 310,000 tested, 1.1% active; AID 2156, 2009;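 active means fluorescence ratio B-score at most minus 3 library SDs, with starting brightness B-score within 2 library SDs, cut at about -5.5 in these data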
KCNQ2 pot = potentiators of rat KCNQ2 potassium channel | Potassium voltage-gated channel subfamily KQT member 2 (Rattus norvegicus), O88943 | CHO-K1 KCNQ2, FluxOR thallium flux fluorescence; stronger effect = higher value | B-score at 10 µM | 310,000 tested, 0.54% active | AID 2239, 2010;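 active means fluorescence ratio B-score at least 3 SD of library B-scores, with initial fluorescence B-score within 3 of them, cut at about 5.3 in these data; same plate scores as AID 2156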;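 further: B-score of peak minus minimum over baseline fluorescence ratio after K+ and Tl+ stimulus; positive B-score means potentiation of KCNQ2 with more thallium influx and brighter signal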
Kir21 conf inh = mouse Kir2.1 channel blockers, retest, confirmation, cell-based, FluxOR thallium flux, duplicate; 2,300 tested, 41% active; shares compounds with KCNQ2 pot; Tl flux remaining, % of negative control (stronger effect = lower value), % at 10 µM; Kir2.1-expressing cells, FluxOR thallium flux fluorescence; stronger effect = lower value; AID 2032, 2009;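 active means Primary-screen hit whose thallium flux fell at least 3 control SD below untreated wells in both duplicates, with normal baseline fluorescence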
Target sequence (P35561 whole entry, looked up): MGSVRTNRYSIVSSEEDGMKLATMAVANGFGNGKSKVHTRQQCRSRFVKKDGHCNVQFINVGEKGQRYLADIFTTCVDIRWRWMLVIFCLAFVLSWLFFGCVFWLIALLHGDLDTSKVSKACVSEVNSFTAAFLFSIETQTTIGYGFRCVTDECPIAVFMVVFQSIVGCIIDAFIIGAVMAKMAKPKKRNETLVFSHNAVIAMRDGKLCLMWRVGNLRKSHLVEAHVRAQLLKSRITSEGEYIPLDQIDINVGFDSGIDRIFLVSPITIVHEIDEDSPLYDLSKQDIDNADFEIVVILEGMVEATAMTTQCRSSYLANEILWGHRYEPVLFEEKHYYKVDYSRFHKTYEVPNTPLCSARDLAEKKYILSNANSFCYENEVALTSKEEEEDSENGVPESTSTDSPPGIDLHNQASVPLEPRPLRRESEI
HEK293 Tl flux = parental HEK293 activity in Kir2.1 inhibitor counter-screen. shares compounds with KCNQ2 pot. parental HEK293 cells, FluxOR thallium flux fluorescence; 0% = unstimulated blank wells. FluxOR signal as % of negative control (100 = no effect), % at 10 µM. 2,300 tested, 19% active. AID 2105;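 active means dye signal at least 3 control SD above or below untreated wells in both duplicates, raw fluorescence within 3, either direction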;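 further: percent is based on the flux ratio of peak minus minimum fluorescence over baseline F0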
CHO-K1 Tl ctr = nonspecific thallium flux increase in parental CHO-K1, confirmation, counter-screen for KCNQ2 potentiator project, cell-based, FluxOR thallium flux, duplicate; shares compounds with KCNQ2 pot; parental CHO-K1 cells, FluxOR thallium flux fluorescence; zero = vehicle mean+3SD, 100% = vehicle-minus-blank window; activity increase over 3SD of controls, % at 10 µM; 1,200 tested, 43% active; AID 2282, 2010;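 active means signal rise of at least 3 SD above the untreated control mean, in both duplicate wells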;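 further: counter screen of KCNQ2 potentiator hits so any rise reflects channel-independent effects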
KCNQ1 pot spec = human KCNQ1 channel potentiation off-target, confirmation, selectivity assay for KCNQ2 potentiator project, cell-based, CHO, FluxOR thallium flux; shares compounds with KCNQ2 pot; CHO KCNQ1 stable, FluxOR thallium flux fluorescence; beyond 3SD, as % of vehicle-control signal; activation over 3SD threshold, % at 10 µM; 1,200 tested, 28% active;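 active means fluorescence ratio rise of at least 3 SD of vehicle wells above their mean, in both replicate wells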
KCNQ2 pot conf = rat KCNQ2 channel potentiators, confirmation, cell-based, CHO, FluxOR thallium flux, duplicate. 1,200 tested, 68% active. CHO-KCNQ2 cells, FluxOR thallium flux fluorescence. potentiation, less the hit threshold, % at 10 µM. shares compounds with KCNQ2 pot;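 active means fluorescence ratio rising 3 SD or more over the vehicle control mean in both replicates, plus primary screen hit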;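 further: peak minus minimum thallium fluorescence divided by baseline after K/Tl stimulus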
Kir21 spec = mouse Kir2.1 channel activation off-target, confirmation, selectivity assay for KCNQ2 potentiator project, cell-based, HEK293, FluxOR thallium flux; shares compounds with KCNQ2 pot; HEK293 Kir2.1, FluxOR thallium flux fluorescence; activity over 3SD threshold, % at 10 µM; 1,200 tested, 2% active;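 active means fluorescence ratio rise of at least 3 SD above the vehicle-control mean, seen in both replicates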
KCNQ2 W236L pot = potentiators of retigabine-insensitive KCNQ2 W236L, mechanism study for KCNQ2 potentiator project, cell-based, rat KCNQ2 W236L, CHO, automated patch clamp; shares compounds with KCNQ2 pot; automated patch clamp current; current increase over 3SD of negative controls (%), stronger effect = higher value, % at 25 µM; 940 tested, 10% active; AID 2558, 2010;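 active means current increase at least 3 SD of the untreated controls above them in both duplicate recordings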
Each line names hits and unclear results; the compound was inactive in the other large screens (follow-up assays come after a bar, where shown).

Cc1c(Cl)c(=O)n2c(=O)c(Cl)c(C)n12	none (no result: KCNQ2 pot)
COc1ccc(C(CC(=O)O)NS(=O)(=O)c2ccc3c(c2)NC(=O)CO3)cc1 (stereo unspecified)	none (no result: KCNQ2 pot)
CCCCn1c(=O)[nH]c(=O)c2c1ncn2Cc1ccco1	none
CC(=O)Nc1cccc(OCC(=O)NC(C)c2ccc3ccccc3c2)c1 (stereo unspecified)	none | Kir21 conf inh 56% | HEK293 Tl flux inactive
CC1CC(C)CN(CCCNC(=O)CCC(=O)N2CC(C)Oc3ccccc32)C1 (stereo unspecified)	none
Cc1onc(-c2ccccc2)c1CNS(=O)(=O)c1ccccc1[N+](=O)[O-]	none | Kir21 conf inh 60% | HEK293 Tl flux inactive
COc1cccc(NC(=O)CN(C)C(=O)c2cc(-c3ccco3)nc3ccccc23)c1	none (no result: KCNQ2 pot)
CC(C)(c1ccccc1)c1ccc(OCCCN2CCNCC2)cc1	none | Kir21 conf inh 50% | HEK293 Tl flux inactive
Cc1ccc(-c2cc(-c3ccccc3)[nH]c(=S)c2C#N)cc1	none
Cc1ccc(CN2CCCN(Cc3cc(C)ccc3C)S2(=O)=O)cc1	KCNQ2 pot 7.3 | Kir21 conf inh inactive | HEK293 Tl flux inactive | CHO-K1 Tl ctr inactive | KCNQ1 pot spec inactive | KCNQ2 pot conf inactive | Kir21 spec inactive
C=C[C@@]1(C)CC(=O)[C@]2(O)[C@@]3(C)[C@@H](O)CCC(C)(C)[C@@H]3[C@H](OC(C)=O)[C@H](O)[C@@]2(C)O1	none
Cc1ccc2c(c1)N(CCCC(=O)NCCCN1CCCCC1)C(=O)CO2	none
CC(C(=O)c1ccccc1)[n+]1cccc(Br)c1 (stereo unspecified)	none
COCCn1nnnc1C(c1cc2cc(OC)ccc2[nH]c1=O)N1CCC(Cc2ccccc2)CC1 (stereo unspecified)	none
CC1CCCC(C)N1C(=O)Cn1nnc(-c2ccc([N+](=O)[O-])cc2)n1 (stereo unspecified)	none (no result: KCNQ2 pot)
COC(=O)c1cn(NC(=O)CC2CCCCC2)c(=O)c2ccccc12	KCNQ2 pot 14 | Kir21 conf inh inactive | HEK293 Tl flux inactive | CHO-K1 Tl ctr inactive | KCNQ1 pot spec inactive | KCNQ2 pot conf 75 | Kir21 spec inactive | KCNQ2 W236L pot inactive
S=C(NCc1ccccc1)Nc1nccs1	KCNQ2 pot 9 | Kir21 conf inh inactive | HEK293 Tl flux inactive | CHO-K1 Tl ctr 26 | KCNQ1 pot spec inactive | KCNQ2 pot conf inactive | Kir21 spec inactive
CCCCc1nc(SCC(=O)N2CCOCC2)c2c(=O)n(C)c(=O)n(C)c2n1	KCNQ2 pot 5.36 | Kir21 conf inh inactive | HEK293 Tl flux inactive | CHO-K1 Tl ctr inactive | KCNQ1 pot spec 56.8 | KCNQ2 pot conf 9.8 | Kir21 spec inactive | KCNQ2 W236L pot inactive
Clc1ccc2nc(C3CCN(Cc4ccccc4)CC3)[nH]c2c1	none (no result: KCNQ2 pot) | Kir21 conf inh 41% | HEK293 Tl flux inactive
C=C(C)CNC(=S)N1CCN(C(c2ccccc2)c2ccccc2)CC1	none (no result: KCNQ2 pot)
COc1cc(C)c(Cl)cc1S(=O)(=O)NCc1ccco1	none
Cc1ccc(C)c(Cn2c3ccccc3c3cnn(CC(=O)NCCCN4CCCCC4)c(=O)c32)c1	none | Kir21 conf inh 60% | HEK293 Tl flux inactive
Cc1ccc(NC(=O)CNc2cccc(S(=O)(=O)N3CCCC3)c2)cc1F	KCNQ2 pot 5.5 | Kir21 conf inh inactive | HEK293 Tl flux inactive | CHO-K1 Tl ctr inactive | KCNQ1 pot spec inactive | KCNQ2 pot conf inactive | Kir21 spec inactive
COc1ccc(-c2cc(C(=O)N3CCCCCC3)c3ccccc3n2)c(OC)c1	none (no result: KCNQ2 pot)
CNC(=O)c1nnsc1S(=O)(=O)c1ccc(Cl)cc1	KCNQ2 inh -7.1 | Kir21 conf inh inactive | HEK293 Tl flux inactive
Cc1cc(NC(=O)CSc2nc(CC(C)(C)C)nc3c2c(=O)n(C)c(=O)n3C)no1	none (no result: KCNQ2 pot) | Kir21 conf inh inactive | HEK293 Tl flux inactive
COC(=O)c1cc(NC(=S)NC(=O)c2ccccc2)ccc1N1CCOCC1	none
CN1CCN(C(=O)C2=C[C@H](c3csc4ccccc34)C[C@H](OCc3ccc(CO)cc3)O2)CC1	none (no result: KCNQ2 pot)
O=C(CN1CCN(S(=O)(=O)c2ccccc2)CC1)NCCc1ccccc1	none (no result: KCNQ2 pot)
Cc1cc(C(=O)NN=C2CCCCCC2)c(C)o1	none
O=c1c(O)c(-c2cccs2)oc2ccccc12	KCNQ2 pot 13 | Kir21 conf inh inactive | HEK293 Tl flux inactive | CHO-K1 Tl ctr 9.6 | KCNQ1 pot spec inactive | KCNQ2 pot conf 66 | Kir21 spec inactive | KCNQ2 W236L pot inactive
COc1ccc(-c2cc(C(=O)NCCCn3ccnc3)c3ccccc3n2)c(OC)c1	none (no result: KCNQ2 pot)
COc1ccc(CNC(=O)Cn2c(=O)n(CC(=O)N3CCCCC3)c(=O)c3sccc32)cc1	none (no result: KCNQ2 pot)
Cc1ccc2c(c1)c1c(n2CC(O)CNC2CCCCC2)CCCC1 (stereo unspecified)	none (no result: KCNQ2 pot) | Kir21 conf inh 51.0% | HEK293 Tl flux inactive
Oc1ccc(Br)cc1-c1cc(-c2ccco2)[nH]n1	none (no result: KCNQ2 pot)
Cc1ccc(NS(=O)(=O)c2ccc(OCC(N)=O)cc2)cc1	none (no result: KCNQ2 pot)
COc1ccc(C(=O)NC2CC(C)(C)Cc3c2cnn3-c2ccccc2C)c(OC)c1OC (stereo unspecified)	none (no result: KCNQ2 pot)
Cc1occc1C(=O)Nc1ccc2c(c1)CCC2	KCNQ2 pot 7.2 | Kir21 conf inh inactive | HEK293 Tl flux inactive | CHO-K1 Tl ctr inactive | KCNQ1 pot spec inactive | KCNQ2 pot conf 32.3 | Kir21 spec inactive | KCNQ2 W236L pot inactive
CCc1ccc(NC(=O)C(=O)NNC(=O)c2ccc(OC)cc2)cc1	KCNQ2 pot 25 | Kir21 conf inh inactive | HEK293 Tl flux inactive | CHO-K1 Tl ctr inactive | KCNQ1 pot spec inactive | KCNQ2 pot conf inactive | Kir21 spec inactive | KCNQ2 W236L pot inactive
